From the supplement of paper PMC11732987, “Enantioselective OTUD7B fragment discovery through chemoproteomics screening and high-throughput optimisation” (Communications Chemistry, 2025)

Tests used:
Assay in all cases: log2 ratio of Biotin-Ahx-Ub-VS probe labelling (fragment/DMSO); higher = less target engagement (more negative = stronger competition), active = hit call of the paper (q ≤ 0.05, log2 ratio ≤ -1)
Conditions in all cases: compound concentration: 200 uM; treatment time: 3 h
USP42 = molecular target: T1, USP42 (UniProt Q9H9J4)
T1 sequence (whole entry): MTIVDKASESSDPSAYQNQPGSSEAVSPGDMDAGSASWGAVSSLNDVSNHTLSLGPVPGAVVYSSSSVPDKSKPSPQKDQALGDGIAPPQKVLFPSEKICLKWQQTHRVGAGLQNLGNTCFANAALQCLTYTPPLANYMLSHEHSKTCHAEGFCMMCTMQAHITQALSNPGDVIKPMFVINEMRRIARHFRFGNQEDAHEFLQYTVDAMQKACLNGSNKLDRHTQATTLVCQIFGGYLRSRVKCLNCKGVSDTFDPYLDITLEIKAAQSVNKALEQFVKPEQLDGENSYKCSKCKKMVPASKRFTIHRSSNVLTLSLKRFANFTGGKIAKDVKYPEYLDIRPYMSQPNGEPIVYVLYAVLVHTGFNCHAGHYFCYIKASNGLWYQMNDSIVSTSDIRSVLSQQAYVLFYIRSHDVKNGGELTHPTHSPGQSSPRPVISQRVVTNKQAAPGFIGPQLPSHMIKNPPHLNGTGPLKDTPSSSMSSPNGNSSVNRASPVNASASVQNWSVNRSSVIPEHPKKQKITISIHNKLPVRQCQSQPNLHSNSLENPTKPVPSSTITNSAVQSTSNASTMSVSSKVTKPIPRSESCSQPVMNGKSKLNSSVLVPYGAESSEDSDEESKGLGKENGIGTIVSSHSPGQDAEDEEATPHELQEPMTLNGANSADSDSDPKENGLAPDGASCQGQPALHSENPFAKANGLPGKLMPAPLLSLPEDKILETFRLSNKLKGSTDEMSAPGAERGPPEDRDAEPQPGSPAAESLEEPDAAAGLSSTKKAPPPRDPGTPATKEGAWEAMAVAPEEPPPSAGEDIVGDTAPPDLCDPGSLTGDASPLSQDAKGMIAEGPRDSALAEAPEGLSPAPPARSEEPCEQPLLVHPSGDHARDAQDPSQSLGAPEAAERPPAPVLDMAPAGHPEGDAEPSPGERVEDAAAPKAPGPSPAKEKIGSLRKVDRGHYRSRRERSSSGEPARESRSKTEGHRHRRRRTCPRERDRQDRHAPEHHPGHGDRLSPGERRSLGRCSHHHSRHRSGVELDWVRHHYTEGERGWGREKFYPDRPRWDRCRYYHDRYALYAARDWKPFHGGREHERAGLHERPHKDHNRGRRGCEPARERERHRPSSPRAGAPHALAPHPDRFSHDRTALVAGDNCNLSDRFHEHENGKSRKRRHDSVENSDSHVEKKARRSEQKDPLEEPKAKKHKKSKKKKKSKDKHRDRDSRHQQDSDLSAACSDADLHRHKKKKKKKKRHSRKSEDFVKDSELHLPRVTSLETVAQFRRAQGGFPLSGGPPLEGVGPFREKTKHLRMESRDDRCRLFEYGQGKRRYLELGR
Summary of the method: (§1)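 HEK293T lysate (495 µg per sample, in Tris/CHAPS/IGEPAL buffer with protease inhibitors) was exposed in triplicate for 3 h to fragment at 200 µM or to vehicle, then to Biotin-Ahx-Ub-VS at 0.5 µM final for 1 h. Labelled DUBs were enriched on NeutrAvidin, digested with LysC and trypsin, and analysed by diaPASEF LC-MS/MS. Spectronaut label-free quantities were normalised to the global median, and values are average log2 ratios of fragment over vehicle from an unpaired t-test. Only proteins with ≥2 unique peptides were used.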

USP46 = USP46 (UniProt P62068)
Chain of USP46 (P62068 whole entry): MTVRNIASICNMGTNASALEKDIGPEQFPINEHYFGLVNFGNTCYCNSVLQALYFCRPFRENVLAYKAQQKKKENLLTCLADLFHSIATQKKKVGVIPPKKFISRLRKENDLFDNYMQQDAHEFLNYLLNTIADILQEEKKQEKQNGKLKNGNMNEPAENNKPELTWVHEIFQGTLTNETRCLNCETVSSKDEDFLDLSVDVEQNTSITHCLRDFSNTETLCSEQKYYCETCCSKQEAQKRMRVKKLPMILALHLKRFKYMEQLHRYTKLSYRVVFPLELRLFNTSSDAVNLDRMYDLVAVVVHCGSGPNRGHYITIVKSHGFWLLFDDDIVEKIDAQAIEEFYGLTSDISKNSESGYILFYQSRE
Summary of the method: as §1

USP47 = molecular target: T2, USP47 (UniProt Q96K76)
T2 sequence (whole entry): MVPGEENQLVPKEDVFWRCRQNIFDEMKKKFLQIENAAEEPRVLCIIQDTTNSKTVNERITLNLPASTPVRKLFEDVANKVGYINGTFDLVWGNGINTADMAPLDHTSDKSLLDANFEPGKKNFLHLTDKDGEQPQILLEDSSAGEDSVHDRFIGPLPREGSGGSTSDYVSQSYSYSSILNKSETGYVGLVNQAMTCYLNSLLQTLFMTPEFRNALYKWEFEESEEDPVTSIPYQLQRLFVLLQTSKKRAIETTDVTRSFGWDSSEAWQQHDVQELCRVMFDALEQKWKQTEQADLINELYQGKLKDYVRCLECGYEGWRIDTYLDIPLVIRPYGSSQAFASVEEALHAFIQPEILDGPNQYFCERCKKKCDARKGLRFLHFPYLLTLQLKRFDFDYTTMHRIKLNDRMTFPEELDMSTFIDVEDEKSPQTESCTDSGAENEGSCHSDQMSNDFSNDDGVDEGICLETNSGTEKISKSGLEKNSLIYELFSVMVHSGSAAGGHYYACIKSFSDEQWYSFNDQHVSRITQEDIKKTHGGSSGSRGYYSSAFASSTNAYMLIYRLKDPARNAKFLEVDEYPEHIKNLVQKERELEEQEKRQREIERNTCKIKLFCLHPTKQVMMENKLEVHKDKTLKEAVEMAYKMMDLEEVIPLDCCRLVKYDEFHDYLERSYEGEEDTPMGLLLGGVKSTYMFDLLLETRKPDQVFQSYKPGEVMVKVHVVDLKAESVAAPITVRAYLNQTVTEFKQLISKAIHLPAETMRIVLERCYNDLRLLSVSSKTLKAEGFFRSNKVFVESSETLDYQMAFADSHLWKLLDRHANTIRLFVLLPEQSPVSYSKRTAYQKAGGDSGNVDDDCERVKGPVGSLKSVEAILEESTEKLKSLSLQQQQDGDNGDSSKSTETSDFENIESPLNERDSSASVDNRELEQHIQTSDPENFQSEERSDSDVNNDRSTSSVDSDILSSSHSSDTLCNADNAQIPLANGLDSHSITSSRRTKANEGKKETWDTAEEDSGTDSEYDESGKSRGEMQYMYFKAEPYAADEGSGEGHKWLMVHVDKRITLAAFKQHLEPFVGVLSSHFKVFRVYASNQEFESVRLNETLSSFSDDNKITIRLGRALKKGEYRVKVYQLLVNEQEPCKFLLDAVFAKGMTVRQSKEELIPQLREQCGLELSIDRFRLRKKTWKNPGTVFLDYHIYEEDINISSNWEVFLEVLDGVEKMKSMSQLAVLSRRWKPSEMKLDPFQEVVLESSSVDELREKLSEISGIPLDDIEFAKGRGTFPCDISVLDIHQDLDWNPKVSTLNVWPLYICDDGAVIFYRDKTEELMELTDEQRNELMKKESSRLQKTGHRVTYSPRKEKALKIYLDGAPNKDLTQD
Summary of the method: as §1

USP48 = molecular target: T3, USP48 (UniProt Q86UV5)
T3 sequence (whole entry): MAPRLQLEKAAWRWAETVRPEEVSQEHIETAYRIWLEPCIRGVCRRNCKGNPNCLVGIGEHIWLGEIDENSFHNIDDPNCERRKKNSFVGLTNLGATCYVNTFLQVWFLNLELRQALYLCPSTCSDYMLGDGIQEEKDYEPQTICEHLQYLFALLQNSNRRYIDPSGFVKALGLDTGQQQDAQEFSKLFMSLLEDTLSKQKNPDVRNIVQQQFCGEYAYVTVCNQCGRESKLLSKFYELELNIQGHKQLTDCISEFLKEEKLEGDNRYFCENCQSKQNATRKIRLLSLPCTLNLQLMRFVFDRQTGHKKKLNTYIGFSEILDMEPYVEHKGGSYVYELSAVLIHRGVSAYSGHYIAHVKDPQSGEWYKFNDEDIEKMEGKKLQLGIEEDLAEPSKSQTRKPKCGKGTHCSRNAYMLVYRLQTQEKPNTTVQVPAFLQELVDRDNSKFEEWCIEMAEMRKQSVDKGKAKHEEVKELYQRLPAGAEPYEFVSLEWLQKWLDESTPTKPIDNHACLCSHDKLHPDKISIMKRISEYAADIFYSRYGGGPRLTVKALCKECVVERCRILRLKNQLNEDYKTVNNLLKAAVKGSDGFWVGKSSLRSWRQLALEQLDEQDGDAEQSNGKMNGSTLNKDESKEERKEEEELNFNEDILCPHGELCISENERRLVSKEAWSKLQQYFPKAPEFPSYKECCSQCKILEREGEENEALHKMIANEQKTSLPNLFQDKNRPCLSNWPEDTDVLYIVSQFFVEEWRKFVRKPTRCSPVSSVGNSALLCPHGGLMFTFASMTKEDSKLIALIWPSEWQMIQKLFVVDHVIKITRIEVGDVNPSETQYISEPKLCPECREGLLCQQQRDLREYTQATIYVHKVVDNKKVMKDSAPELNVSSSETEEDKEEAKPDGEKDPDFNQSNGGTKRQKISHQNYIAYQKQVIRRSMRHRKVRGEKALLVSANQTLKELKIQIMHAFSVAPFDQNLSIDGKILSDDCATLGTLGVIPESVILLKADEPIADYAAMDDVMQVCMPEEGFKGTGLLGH
Summary of the method: as §1

USP5 = molecular target: T4, USP5 (UniProt P45974)
T4 sequence (whole entry): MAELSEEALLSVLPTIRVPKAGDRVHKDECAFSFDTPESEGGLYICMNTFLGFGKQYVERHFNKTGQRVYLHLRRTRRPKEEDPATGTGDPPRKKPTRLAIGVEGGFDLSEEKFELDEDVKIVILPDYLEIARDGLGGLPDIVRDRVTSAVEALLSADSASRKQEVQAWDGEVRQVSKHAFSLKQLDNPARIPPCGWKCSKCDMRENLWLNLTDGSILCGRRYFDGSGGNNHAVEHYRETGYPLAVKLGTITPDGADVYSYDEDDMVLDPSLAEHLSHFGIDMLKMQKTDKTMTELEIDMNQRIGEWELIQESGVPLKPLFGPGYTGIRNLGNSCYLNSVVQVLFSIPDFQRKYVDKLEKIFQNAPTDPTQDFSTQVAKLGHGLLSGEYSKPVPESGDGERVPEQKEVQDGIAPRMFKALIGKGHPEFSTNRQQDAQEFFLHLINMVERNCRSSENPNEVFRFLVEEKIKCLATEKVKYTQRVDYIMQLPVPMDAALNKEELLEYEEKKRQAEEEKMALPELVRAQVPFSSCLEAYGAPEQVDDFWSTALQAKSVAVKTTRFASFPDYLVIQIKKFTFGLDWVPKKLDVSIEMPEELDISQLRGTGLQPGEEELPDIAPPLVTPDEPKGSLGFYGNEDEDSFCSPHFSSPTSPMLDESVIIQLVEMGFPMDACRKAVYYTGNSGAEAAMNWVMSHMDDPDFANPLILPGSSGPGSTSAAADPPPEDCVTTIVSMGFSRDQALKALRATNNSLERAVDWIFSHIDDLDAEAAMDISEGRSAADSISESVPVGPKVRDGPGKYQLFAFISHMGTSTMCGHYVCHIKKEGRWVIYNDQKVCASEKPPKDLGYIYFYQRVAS
Summary of the method: as §1

USP54 = USP54 (UniProt Q70EL1)
Chain of USP54 (Q70EL1 whole entry): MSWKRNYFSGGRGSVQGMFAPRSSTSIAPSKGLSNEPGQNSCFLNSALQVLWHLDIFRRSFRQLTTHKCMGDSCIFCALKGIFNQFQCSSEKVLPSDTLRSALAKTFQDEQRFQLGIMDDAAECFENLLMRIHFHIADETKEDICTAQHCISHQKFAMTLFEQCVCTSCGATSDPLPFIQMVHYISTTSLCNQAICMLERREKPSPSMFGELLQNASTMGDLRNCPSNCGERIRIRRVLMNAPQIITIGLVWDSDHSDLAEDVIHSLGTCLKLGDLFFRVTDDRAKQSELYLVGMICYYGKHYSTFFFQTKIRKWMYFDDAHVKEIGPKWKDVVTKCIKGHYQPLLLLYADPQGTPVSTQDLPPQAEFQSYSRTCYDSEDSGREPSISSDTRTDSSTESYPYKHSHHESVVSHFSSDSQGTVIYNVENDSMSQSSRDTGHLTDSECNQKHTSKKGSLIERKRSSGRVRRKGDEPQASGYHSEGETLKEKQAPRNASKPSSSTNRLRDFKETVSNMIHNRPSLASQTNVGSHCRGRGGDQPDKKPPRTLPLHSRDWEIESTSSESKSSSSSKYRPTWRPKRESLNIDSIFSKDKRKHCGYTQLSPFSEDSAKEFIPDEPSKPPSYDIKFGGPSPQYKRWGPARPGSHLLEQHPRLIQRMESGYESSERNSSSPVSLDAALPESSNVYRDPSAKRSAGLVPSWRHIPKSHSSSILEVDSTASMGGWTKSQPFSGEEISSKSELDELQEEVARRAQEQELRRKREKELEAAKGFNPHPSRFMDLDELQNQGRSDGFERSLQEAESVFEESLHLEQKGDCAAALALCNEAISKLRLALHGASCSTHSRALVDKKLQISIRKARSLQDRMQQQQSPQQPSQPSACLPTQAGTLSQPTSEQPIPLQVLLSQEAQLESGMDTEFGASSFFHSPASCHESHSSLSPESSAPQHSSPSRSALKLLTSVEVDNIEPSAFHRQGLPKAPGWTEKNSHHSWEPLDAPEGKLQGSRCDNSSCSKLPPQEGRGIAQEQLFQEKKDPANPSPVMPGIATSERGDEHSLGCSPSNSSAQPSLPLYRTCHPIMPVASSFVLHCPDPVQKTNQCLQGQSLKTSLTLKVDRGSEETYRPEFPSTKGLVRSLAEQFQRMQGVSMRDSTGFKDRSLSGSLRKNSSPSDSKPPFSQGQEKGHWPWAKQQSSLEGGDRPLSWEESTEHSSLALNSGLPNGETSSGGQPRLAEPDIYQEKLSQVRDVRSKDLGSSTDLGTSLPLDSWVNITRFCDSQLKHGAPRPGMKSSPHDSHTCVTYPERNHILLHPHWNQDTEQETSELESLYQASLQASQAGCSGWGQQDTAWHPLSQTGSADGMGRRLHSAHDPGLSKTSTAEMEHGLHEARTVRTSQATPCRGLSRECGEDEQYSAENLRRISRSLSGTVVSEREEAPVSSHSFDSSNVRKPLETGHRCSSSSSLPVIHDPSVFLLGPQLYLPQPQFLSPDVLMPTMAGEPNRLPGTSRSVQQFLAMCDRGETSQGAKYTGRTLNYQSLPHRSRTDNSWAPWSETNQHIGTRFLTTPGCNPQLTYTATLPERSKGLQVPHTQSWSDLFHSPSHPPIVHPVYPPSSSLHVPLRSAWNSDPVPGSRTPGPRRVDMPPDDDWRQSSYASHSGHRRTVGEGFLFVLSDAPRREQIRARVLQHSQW
Summary of the method: as §1

USP7 = USP7 (UniProt Q93009)
Chain of USP7 (Q93009 whole entry, looked up): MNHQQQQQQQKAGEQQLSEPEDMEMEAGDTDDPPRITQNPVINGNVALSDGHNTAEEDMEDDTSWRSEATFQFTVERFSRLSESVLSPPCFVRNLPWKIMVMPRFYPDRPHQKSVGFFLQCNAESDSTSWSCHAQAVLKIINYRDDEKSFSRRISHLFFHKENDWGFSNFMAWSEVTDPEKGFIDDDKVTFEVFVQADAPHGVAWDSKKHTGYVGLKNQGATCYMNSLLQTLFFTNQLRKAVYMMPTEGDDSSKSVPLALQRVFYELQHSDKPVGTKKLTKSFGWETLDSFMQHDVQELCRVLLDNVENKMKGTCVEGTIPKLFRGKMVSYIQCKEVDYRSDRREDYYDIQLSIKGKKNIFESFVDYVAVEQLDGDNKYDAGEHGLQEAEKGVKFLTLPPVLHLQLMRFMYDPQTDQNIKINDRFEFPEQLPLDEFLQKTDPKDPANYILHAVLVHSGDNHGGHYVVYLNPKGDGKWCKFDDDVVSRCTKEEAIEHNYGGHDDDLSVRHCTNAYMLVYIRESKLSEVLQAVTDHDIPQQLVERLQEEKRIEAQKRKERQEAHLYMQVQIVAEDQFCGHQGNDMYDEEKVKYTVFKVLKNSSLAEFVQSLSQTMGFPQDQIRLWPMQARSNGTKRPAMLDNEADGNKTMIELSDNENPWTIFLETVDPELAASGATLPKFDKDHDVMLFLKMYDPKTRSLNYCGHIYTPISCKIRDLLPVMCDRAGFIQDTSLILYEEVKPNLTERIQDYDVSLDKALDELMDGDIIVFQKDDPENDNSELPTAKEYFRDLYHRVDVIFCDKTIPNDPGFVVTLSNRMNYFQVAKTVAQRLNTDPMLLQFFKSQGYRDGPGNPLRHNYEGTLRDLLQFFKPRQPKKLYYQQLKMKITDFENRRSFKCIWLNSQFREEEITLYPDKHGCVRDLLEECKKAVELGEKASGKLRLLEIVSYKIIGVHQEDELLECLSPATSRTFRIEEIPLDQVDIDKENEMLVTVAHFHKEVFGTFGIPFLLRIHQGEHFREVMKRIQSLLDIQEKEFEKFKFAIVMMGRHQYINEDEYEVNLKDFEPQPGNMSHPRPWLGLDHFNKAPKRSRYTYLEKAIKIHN
Summary of the method: as §1

USP8 = molecular target: T5, USP8 (UniProt P40818)
T5 sequence (whole entry): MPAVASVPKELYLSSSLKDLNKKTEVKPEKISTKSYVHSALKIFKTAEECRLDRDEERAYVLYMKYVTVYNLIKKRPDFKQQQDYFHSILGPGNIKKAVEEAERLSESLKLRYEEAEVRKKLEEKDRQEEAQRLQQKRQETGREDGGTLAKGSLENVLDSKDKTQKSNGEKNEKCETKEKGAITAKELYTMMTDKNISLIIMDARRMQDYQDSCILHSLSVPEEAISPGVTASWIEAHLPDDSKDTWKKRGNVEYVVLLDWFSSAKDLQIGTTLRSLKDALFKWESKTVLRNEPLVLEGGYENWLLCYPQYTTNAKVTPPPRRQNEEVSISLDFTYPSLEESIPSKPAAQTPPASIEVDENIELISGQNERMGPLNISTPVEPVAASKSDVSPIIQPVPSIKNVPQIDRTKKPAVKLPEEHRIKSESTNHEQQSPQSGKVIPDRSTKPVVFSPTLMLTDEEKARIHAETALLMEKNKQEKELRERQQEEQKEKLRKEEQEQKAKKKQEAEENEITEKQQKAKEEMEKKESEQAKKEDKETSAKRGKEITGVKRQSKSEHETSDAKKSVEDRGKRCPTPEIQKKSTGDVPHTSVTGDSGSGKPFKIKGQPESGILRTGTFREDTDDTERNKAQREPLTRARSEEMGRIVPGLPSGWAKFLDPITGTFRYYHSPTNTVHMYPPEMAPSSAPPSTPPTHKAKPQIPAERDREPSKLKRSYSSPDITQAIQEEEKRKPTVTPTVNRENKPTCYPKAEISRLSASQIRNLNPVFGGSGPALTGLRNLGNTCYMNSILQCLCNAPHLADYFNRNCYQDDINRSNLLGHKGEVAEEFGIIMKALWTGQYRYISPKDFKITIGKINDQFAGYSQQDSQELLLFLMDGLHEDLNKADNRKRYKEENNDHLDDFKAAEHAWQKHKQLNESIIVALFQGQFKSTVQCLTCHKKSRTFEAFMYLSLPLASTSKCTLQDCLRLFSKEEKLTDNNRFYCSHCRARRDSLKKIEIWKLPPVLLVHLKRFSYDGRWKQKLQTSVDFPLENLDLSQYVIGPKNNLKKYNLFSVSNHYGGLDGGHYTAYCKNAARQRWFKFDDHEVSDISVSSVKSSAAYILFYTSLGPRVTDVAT
Summary of the method: as §1

Measured: log2 ratio of Biotin-Ahx-Ub-VS probe labelling

COc1ccc(CN(C)C(=O)CCl)cc1
inactive: USP42 0.294 | USP46 -0.0887 | USP47 -0.0389 | USP48 -0.604 | USP5 0.404 | USP54 0.256 | USP7 -0.907 | USP8 -0.448
